Screens (PubChem BioAssay)
Rows were chosen to be rich in hits. Some 28% of all compounds tested hit in one or more screens of this group.
D1 allo mod: D1 dopamine receptor (human) allosteric modulation; HEK293 D1, CRE-luciferase, dopamine EC30 potentiation; actives deviate in either direction; B-score at 10 µM; hit rate 5.9% among 58,000; P21728;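 active = luminescence count or its row- and column-corrected plate score outside the 99.7% band of the plate's sample wells, on either side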
hDAT+cocaine: modulates human dopamine transporter uptake under cocaine; Q01959; LLC-PK1 hDAT cells, [14C]-dopamine uptake with cocaine IC80; actives deviate in either direction; B-score at 10 µM; hit rate 1.3% among 110,000; AID 449768;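 active = Z score or B-score, a plate-position-corrected score, falls beyond the plate's 99.7% confidence bounds, in either direction; inactive = both scores lie inside the 99.7% bounds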;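 note: scored against the spread of the other compound wells on the same plate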
CYP2C9 inh: inhibitors of human CYP2C9 | CYP2C9 Supersomes, luciferin-H conversion, luminescence | inhibition, % at 5 µM | P11712 | hit rate 20% among 96,000;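 active = blocking of liver enzyme CYP2C9 beyond about 50% at 5 µM, limit read from the data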
Target sequence (P11712 whole entry, looked up): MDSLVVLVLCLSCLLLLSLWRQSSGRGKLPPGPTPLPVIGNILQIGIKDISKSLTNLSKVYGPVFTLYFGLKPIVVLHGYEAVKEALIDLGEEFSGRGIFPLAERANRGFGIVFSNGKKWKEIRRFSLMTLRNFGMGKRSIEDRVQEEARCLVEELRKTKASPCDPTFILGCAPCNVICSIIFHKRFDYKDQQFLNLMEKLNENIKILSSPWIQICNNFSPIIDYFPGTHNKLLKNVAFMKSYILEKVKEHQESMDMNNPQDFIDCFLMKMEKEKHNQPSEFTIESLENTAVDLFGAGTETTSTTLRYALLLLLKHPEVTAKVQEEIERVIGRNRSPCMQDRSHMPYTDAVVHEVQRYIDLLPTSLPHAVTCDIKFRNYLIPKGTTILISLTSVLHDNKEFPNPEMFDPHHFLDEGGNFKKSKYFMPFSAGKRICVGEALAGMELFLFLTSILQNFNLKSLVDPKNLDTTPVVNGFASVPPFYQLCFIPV
CYP2C19 activ: cytochrome P450 2C19 (human) activation. P33261. activation factor at 5 µM. 96,000 tested, under 10 active. recombinant CYP2C19, luciferin-H EGE luminescence; stronger effect = higher value; 0 = fully inhibited enzyme, 1 = untreated enzyme;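 active = activation factor of at least 2 at 5 µM in the primary screen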;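 note: 0 = wells with 2.5 mM tranylcypromine and 1 = vehicle-only wells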
CYP2C9 activ: CYP2C9 (human) activation | P11712 | activation factor at 5 µM | AID 1024 | hit rate 1.4% among 96,000 | recombinant CYP2C9, luciferin-H conversion, luminescence; stronger effect = higher value; factor 1 = untreated enzyme, 0 = blocked;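 active = activation factor of 2 or more for CYP2C9 at a 5 µM dose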;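 note: 0 = sulfaphenazole-blocked wells and 1 = vehicle-only wells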
CYP2C19 inhib: blocks human cytochrome P450 2C19 | P33261 | CYP2C19 Supersomes, luciferin-H EGE luminescence, 30 min | inhibition, % at 5 µM | hit rate 21% among 96,000;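 active = CYP2C19 inhibition above a set limit at 5 µM in the primary screen, cut at about 50% in these data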;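 note: plate controls were negative control wells for no effect and 2.5 mM tranylcypromine positive control for full effect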
The depositor's hits bear a star; · = no result given.

SMILES	D1 allo mod	hDAT+cocaine	CYP2C9 inh	CYP2C19 activ	CYP2C9 activ	CYP2C19 inhib
CCOc1ccccc1N(CC(=O)NC(C)(C)C)C(=O)Cn1nnc(-c2ccc(C)o2)n1	0.291	-0.362	25.2	0.7	0.7	32.2
COc1ccccc1CN1C(=O)C2CC=CCC2C1=O (configuration not stated)	·	-0.568	-17.4	0.7	1.2	30.4
O=C(C1=C[C@@H](c2ccccc2)C[C@@H](OCCCCO)O1)N1CCOCC1	·	-0.17	·	·	·	·
c1ccc(Nc2nn[nH]n2)cc1	-0.136	-0.644	-13.1	1.1	1.1	-12.1
Cc1cc(=O)oc(C)c1C(=O)N1CCN(Cc2ccc3c(c2)OCO3)CC1	·	0.0189	5.0	1	0.9	-0.1
Cc1ccnc(NC(=O)CN(C)S(=O)(=O)c2cccc3nsnc23)c1	-0.00329	-0.152	76.9*	0.8	0.2	20.9
CS(=O)(=O)N(CC(=O)Nc1cccc(F)c1)c1cccc([N+](=O)[O-])c1	·	-0.73	60.6*	0.7	0.4	25.6
COc1ccc(C(=O)N2CCN(c3ccccn3)CC2)cc1	·	0.311	20.2	0.3	0.8	67.2*
O=C(NCCc1ccccc1)C1CCCN(C(=O)NC2CCCCC2)C1 (configuration not stated)	-0.0224	-0.00354	4.4	1.1	1	-11.5
Cc1noc(C)c1S(=O)(=O)Nc1ccc(C(=O)N2CCN(c3cccc(Cl)c3)CC2)cc1	·	-0.157	79.4*	1.1	0.2	-5.7
CCOC(=O)C1=NN(N=O)C2(CC(=O)N(c3cc(C)cc(C)c3)C2=O)C1 (configuration not stated)	·	-1.16	4.8	1.2	1	-18.9
COCCn1c(SCC(=O)Nc2ncc(Cl)c(C)c2Cl)nc2ccccc21	2.84	1.73	47.4	0.1	0.5	92.9*
O=C(Nc1ccccn1)C1(c2ccccc2)CCCC1	-1.6	1.13	58.9*	0.2	0.4	80.9*
Cc1nnc(SCc2nnc(-c3ccc(Cl)cc3)o2)n1-c1ccccc1	0.116	0.302	46.2	0.4	0.5	60.4*
CSc1nncn1/N=C/c1ccccc1F	·	0.221	58.1*	0.9	0.4	14.4
Cc1cc(=O)[nH]c(SCCOc2ccc3c(c2)CCC3)n1	-0.0999	-0.319	-11.9	1	1.1	3.5
CC(NC(=O)COc1ccc(/C=N/NC(=O)C(=O)Nc2ccccc2Br)cc1)c1ccccc1 (configuration not stated)	·	2.39	68.7*	0.5	0.3	46.9
OCCCc1nc2n(n1)C(c1ccccc1)C=C(c1ccccc1)N2 (configuration not stated)	-0.00429	0.0255	-1.9	1	1	-1.3
Cc1csc(NC(=O)CSc2nnc(-c3ccoc3C)n2CCc2ccccc2)n1	-0.5	0.666	56.6*	0.5	0.4	46.8
O=C(c1ccccc1)c1cnc(Nc2ccc(Cl)c(Cl)c2)s1	·	0.302	12.5	0.9	0.9	9.9
COC(=O)c1cccc(-n2nnnc2SCC(=O)Nc2cc(C)on2)c1	0.23	0.304	51.5*	0.5	0.5	51.4*
O=C(CC(=O)c1cc(Cl)ccc1O)c1ccccc1	·	0.075	13.3	0.9	0.9	6.3
CC(C)(C)CC(C)(C)NC(=O)CSCC(=O)Nc1ccc2ccccc2c1	·	0.158	·	·	·	·
CCN(CC)C(=O)CN(c1cc(Cl)ccc1OC)S(C)(=O)=O	0.0367	-0.0137	·	·	·	·
CC(NC(=O)COc1ccccc1)C(c1ccccc1)N1CCN(C)CC1 (configuration not stated)	-0.026	-0.00375	13.6	0.5	0.9	46.5
SMILES	D1 allo mod	hDAT+cocaine	CYP2C9 inh	CYP2C19 activ	CYP2C9 activ	CYP2C19 inhib
O=C(O)c1ccccc1SCc1ccc2c(c1)OCO2	-0.853	0.216	7.7	0.9	0.9	6.8
COc1ccccc1NC(=O)NCCN1C(=O)C2C3C=CC(C3)C2C1=O (configuration not stated)	1.06	-1.11	2.9	0.3	1	66.1*
Cc1ccc(-c2nc(C#N)c(NCc3cccc4c3OCO4)o2)cc1	1.57	0.0545	39.0	1.1	0.6	-5.1
CC1CN(S(=O)(=O)c2cccc3nsnc23)CC(C)O1 (configuration not stated)	·	-0.312	·	·	·	·
O=C1N(CC(=O)N2CCc3ccccc32)CCN1Cc1ccccc1Cl	-0.194	-0.968	-203.5	0.7	3*	25.4
O=C(CSc1ncnc2c1oc1ccccc12)Nc1nc2ccccc2s1	·	-0.0015	77.2*	0.8	0.2	16.5
Cc1ccc(NC(=O)CSc2ncn(-c3ccccc3)n2)cc1C	·	0.136	·	·	·	·
Cn1c(=O)c2c(nc(CN3CCC(C(N)=O)CC3)n2Cc2c(Cl)cccc2Cl)n(C)c1=O	-0.554	0.293	67.7*	0.8	0.3	18.9
CN(C)Cc1c(O)ccc2c3c(c(=O)oc12)CCCCC3	·	0.39	-16.9	1	1.2	0.3
CCOC(=O)c1oc2ccc(S(=O)(=O)n3nc(-c4ccc(Cl)cc4)cc3N)cc2c1C	·	-1.32	98.7*	0.8	0	16.2
CS(=O)(=O)N(CC(=O)NC1CC1)c1cccc(F)c1	-0.916	-0.493	-4.7	0.1	1	88.0*
Cc1ccccc1NC(=O)c1ccc(CN2CCc3ccccc3C2)cc1	·	0.062	27.2	0.7	0.7	32.5
Cc1ccc(CN=C2Nc3ccccc3CS2)cc1	·	-0.264	34.9	0.3	0.7	70.9*
Cn1nnnc1SCCNCc1ccncc1	-0.00241	-1.06	38.7	0.6	0.6	43.8
O=C(NCCN1C(=O)C2C3C=CC(C3)C2C1=O)Nc1ccc(Br)cc1 (configuration not stated)	-0.268	0.212	55.3*	0.1	0.4	93.8*
CCCCN(CCCC)c1cc(C)nc(-c2ccccc2O)n1	·	0.3	23.7	1	0.8	4.9
Cc1nc2ccc(NC(=O)c3cc(S(=O)(=O)N4CCOCC4)ccc3C)cc2s1	·	1.09	13.4	0.9	0.9	5.4
Cc1sc(NC(=O)c2ccco2)c(CN2CCN(c3ccccc3)CC2)c1C	·	-0.186	80.4*	0.3	0.2	72.1*
COc1cc(/C=C/C(=O)c2ccccc2O)cc(OC)c1OC	·	0.686	·	·	·	·
COc1ccc(OC)c(S(=O)(=O)N2c3cc(F)ccc3CCC2C)c1 (configuration not stated)	-0.368	1.17	60.8*	0.1	0.4	87.8*
CCOc1cc(C)c(S(=O)(=O)Nc2ccc(Cl)cn2)cc1C	0.261	-0.0707	94.9*	0.2	0.1	78.2*
O=C(c1ccco1)N1CCC(n2nnc3ccccc32)CC1	-0.00378	-0.225	35.2	1	0.6	-3.6
O=C(CS(=O)(=O)c1ccccc1)c1ccc2c(c1)OCCO2	0.185	-0.379	-83.9	0.3	1.8	70.3*
